Tau fibril ThT – qHTS for Inhibitors of Tau Fibril Formation, Thioflavin T Binding; recombinant tau K18 P301L, heparin-induced fibrillization, ThT fluorescence; Potency, µM (doses to about 57.4 µM), for the others: at the top dose activity, negative = inhibition, usual class: inhibitors; actives 2.1% (n = 270,000); Microtubule-associated protein tau (Homo sapiens), P10636; also: nearly all actives have a fitted effect of over 55% in size
Target sequence (P10636 561-689 P618L limits assumed): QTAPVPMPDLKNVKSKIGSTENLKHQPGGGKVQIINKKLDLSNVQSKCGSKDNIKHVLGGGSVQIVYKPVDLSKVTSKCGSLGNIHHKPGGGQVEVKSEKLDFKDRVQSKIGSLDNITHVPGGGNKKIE
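K18 P301L tau (15 uM + 0.24 uM Alexa 594-tagged), heparin 20 uM, NaOAc pH 7, 6 h 37 C; ThT 30 uM, 1 h RT, ex 450/em 510 nm.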
Tau fluor counter – Counterscreen qHTS for Inhibitors of Tau Fibril Formation, Fluorescence Polarization. tau K18 P301L (four-repeat tau fragment) Alexa594 fluorescence, heparin fibrillization. Potency, µM (top dose mostly 57.7 µM), for inactives: top-dose activity change, negative = decrease. actives 0.93% (n = 280,000); also: nearly all actives have a fitted effect of over 55% in size
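Human K18 P301L tau (15 uM unlabeled plus 0.24 uM Alexa 594-labeled, final) in 100 mM sodium acetate pH 7 was mixed with compound and 20 uM heparin and incubated 6 hr at 37 C.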
RORg inh – qHTS for inhibitors of ROR gamma transcriptional activity; Drosophila S2 Gal4-RORgamma UAS-luciferase reporter, 20 h; Nuclear receptor ROR-gamma (Mus musculus), P51450; Potency, µM (doses to about 53.6 µM), inactives show top-dose activity change, negative = inhibition, hits mostly inhibitors; actives 5.4% (n = 310,000); also: nearly all actives have a fitted effect of over 60% in size
Target sequence (P51450 whole entry, looked up, the tested form may be a part): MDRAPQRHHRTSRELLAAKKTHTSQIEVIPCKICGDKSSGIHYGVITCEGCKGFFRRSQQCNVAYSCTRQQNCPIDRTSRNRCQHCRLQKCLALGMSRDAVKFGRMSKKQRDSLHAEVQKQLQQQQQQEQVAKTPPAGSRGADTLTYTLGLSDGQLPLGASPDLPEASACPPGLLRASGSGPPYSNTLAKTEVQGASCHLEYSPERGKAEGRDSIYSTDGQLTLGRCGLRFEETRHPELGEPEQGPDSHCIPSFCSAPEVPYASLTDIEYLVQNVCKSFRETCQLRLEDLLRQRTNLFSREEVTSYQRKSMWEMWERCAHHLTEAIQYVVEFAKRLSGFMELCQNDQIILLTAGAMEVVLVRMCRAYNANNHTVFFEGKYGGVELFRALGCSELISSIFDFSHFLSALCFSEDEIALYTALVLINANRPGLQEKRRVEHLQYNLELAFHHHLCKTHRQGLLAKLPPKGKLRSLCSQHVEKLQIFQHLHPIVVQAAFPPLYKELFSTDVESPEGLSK
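Drosophila Schneider cells stably carrying a metallothionein-driven Gal4 DBD–ROR gamma fusion and a UAS-Photinus luciferase reporter were exposed to compound for 1 hr, then induced with copper sulfate (700 uM final) for 20 hr at ambient temperature before luminescence reading.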
Tau FP inhib – qHTS for Inhibitors of Tau Fibril Formation, Fluorescence Polarization | Microtubule-associated protein tau (Homo sapiens), P10636 | K18 P301L tau heparin fibrillization, Alexa594 FP, 6 h | Potency, µM (doses to about 57.7 µM), without a hit: at the highest dose activity, negative = inhibition, hits mostly inhibitors | actives 0.39% (n = 280,000); also: nearly all actives have a fitted effect of over 55% in size
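FP of Alexa 594-tau after heparin (20 uM) induction. Substrate: human K18 P301L, 15 uM unlabeled, 0.24 uM labeled. Buffer 100 mM sodium acetate pH 7. 6 hr, 37 C.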
VP16 counter – VP16 counterscreen qHTS for inhibitors of ROR gamma transcriptional activity; Drosophila S2 Gal4-VP16 UAS-luciferase, luminescence, 20 h; Potency, µM (doses to about 53.6 µM), without a hit: at the highest dose activity, negative = inhibition, most hits filed as inhibitors; actives 3.5% (n = 310,000); AID 2546, 2010;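 also: Gal4-VP16 expression switched on by copper sulfate through the metallothionein promoter; nearly all actives have a fitted effect of over 50% in size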
Numbers without * were called inactive; ? = inconclusive; nt = not tested or not shown; [ ] = remark or other dose. This is a sample that favours compounds with a hit; in the whole collection about 7.3% have one here. Calls follow the shape of the dose curve; as a rule, active = well fitted curve in the direction sought with a large enough effect; inconclusive = small, poorly fitted or top-dose-only effect, or another doubt; inactive = no such curve, though single readings can be large; an effect the other way counts as inactive or inconclusive. % is scaled to controls: 0 for no effect and ±100 for the full control effect; potency is read from the fitted curve at half-maximal effect.

SMILES	Tau fibril ThT	Tau fluor counter	RORg inh	Tau FP inhib	VP16 counter
Oc1ccc(Br)cc1/C=N/n1c(COc2ccccc2)n[nH]c1=S	nt	nt	10µM*	nt	?
CCN(c1ccccc1)S(=O)(=O)c1cc(C(=O)Nc2ccc(F)c(F)c2)ccc1F	8%	?	?	14µM*	?
Cc1cc2cc(C(c3nnnn3Cc3ccccc3)N3CCc4ccccc43)c(=O)[nH]c2cc1C (configuration not stated)	16µM*	-30%	-11%	?	9%
O=C(OCc1ccc(F)cc1)c1ccc2c(c1)-c1ccccc1C2=O	?	-30%	10%	7%	-1%
CC1CCN(C(=O)c2[nH]cnc2C(=O)NCC(=O)OCc2ccccc2)CC1	nt	nt	9%	nt	-9%
Cc1cccc(OCc2nc(-c3ccccn3)n[nH]2)c1	-9%	-6%	1.6µM*	-8%	2.8µM*
C=CCOC(=O)/C=C/C(=O)NC(N)=O	nt	?	20µM*	15%[11.6 µM]	?
CCc1nnc(NC(=O)c2cc(Cl)ccn2)s1	nt	nt	4.5µM*	nt	7.1µM*
O=C(/C=C/c1ccccc1)OC1CC(O)C2(O)C=CO[C@@H](OC3OC(CO)C(O)C(O)C3O)C12 (some centres not stated)	0%	-3%	-2%	-12%	-13%
CN(C)C(=O)[C@H]1C[C@@H]1[C@H](NC(=O)OCc1ccccc1)c1ccccc1	-6%	-6%	-1%	3%	10%
COc1ccc(NC(=O)c2nc[nH]c2C(=O)N2CCC(C)CC2)cc1	-7%	-9%	13µM*	-4%	?
O=C(Nc1cccc(Cl)c1N1CCCC1)c1ccco1	nt	nt	-10%	nt	3%
NS(=O)(=O)c1ccc(NC(=O)COC(=O)c2ccc(Cl)cc2[N+](=O)[O-])cc1	?	-11%	6%	-7%	19%
CC(=O)OC(C(=O)c1ccccc1)c1ccccc1 (configuration not stated)	nt	nt	-3%	nt	5%
COc1ccc(-c2cn3nc(N4CCC(C(=O)NCc5cccc(Cl)c5)CC4)sc3n2)cc1	?	-11%	nt	-2%	nt
CCSc1cc(C2C(C#N)=C(N)OC(C)=C2C(=O)OC)c(C)o1 (configuration not stated)	-17%	-12%	13µM*	-14%	-2%
CCOc1ccc(S(=O)(=O)N(C(=O)c2ccco2)c2cc3sc(=O)oc3c3ccccc23)cc1	14µM*	-22%	?	28µM*	?
Cc1cc(Cl)ccc1OCc1nc(-c2ccc(O)cc2)n[nH]1	?	?	?	-14%	4.5µM*
Cc1nc(-c2cccc(NC(=O)c3ccco3)c2)cs1	nt	nt	32%	nt	27%
O=C(CCCN1C(=O)/C(=C/c2ccccc2Cl)SC1=S)Nc1ccccn1	16%	10%	1.8µM*	2%	?
CCN(CC)c1ccc(/C=N/NC(=O)Cc2nnc(NC(=O)Nc3ccccc3)s2)cc1	?	7.1µM*[quencher]	-33%	7%	-26%
COc1cc(/C=N\NC(=O)CN2CCOCC2)ccc1OCC(=O)Nc1ccc(C)c(C)c1	?	-11%	-32%	-8%	0%
CNC(=O)c1ccc(CSc2nc3cccnc3n2Cc2cccc(F)c2)cc1	-8%	-13%	nt	2%	nt
CCCOC(=O)c1ccc(Oc2cn[nH]c2-c2ccc(O)cc2O)cc1	?	5µM*[quencher]	17%	?	-21%
Cc1ccc(NC(=S)N2CCN(c3ncccn3)CC2)c(C)c1	-7%	-3%	35µM*	5%	?
SMILES	Tau fibril ThT	Tau fluor counter	RORg inh	Tau FP inhib	VP16 counter
C[C@@H](N)CCCP(=O)(O)O	-5%	-11%	nt	-3%	nt
CCC(=O)N(CCc1ccccc1)Cc1cc2cc(OC)ccc2[nH]c1=O	nt	-25%	0%	4%	-2%
CCN(CC)CC(C)CNC(=O)C1(O)c2ccccc2NC(=O)N1c1ccc(Cl)c(Cl)c1 (configuration not stated)	nt	nt	-4%	nt	2%
O=C1NC2(CCCCC2)N=C1c1ccc(F)cc1	-9%	-4%	1%	3%	10%
COc1cc(C2c3c(oc4ccccc4c3=O)C(=O)N2Cc2ccc(C)cc2)ccc1O (configuration not stated)	-10%	-12%	nt	-3%	nt
Cc1cccc(NC(=S)N/N=C/C(C)c2ccccc2)c1C (configuration not stated)	?	-12%	1.3µM*	-2%	7.9µM*
N#C/C(=N\Nc1c(Cl)cccc1Cl)C(=O)NN	?	?	37%	6%	20%
COc1ccc(NC(=S)NC(=O)/C=C/c2ccc(F)cc2)cc1	nt	nt	?	nt	-13%
Cc1cccc(CNC(=O)c2cccc(NC(=O)N3CCSc4ncccc43)c2)c1	7%	1%	nt	0%	nt
CC(C)Oc1ccc(CNC(=O)c2cnc3sc(N4CCCCC4)nn3c2=O)cc1	5%	-4%	nt	-4%	nt
CCOc1ccc(-c2n[nH]c(C)c2Oc2ccccc2OC)c(O)c1	-5%	?	2.2µM*	-10%	2.5µM*
Cc1ccc(C(=O)NNC(=O)c2cc3ccccc3cc2O)cc1	nt	nt	14µM*	nt	?
COc1ccc(OC)c(CNS(=O)(=O)c2c(C(=O)N3CCC(C)CC3)c(C)n(C)c2C)c1	6%	5%	nt	4%	nt
O=C1OCCC1Sc1nc2ccccc2c(=O)n1Cc1ccccc1 (configuration not stated)	-14%	-10%	1%	5%	-9%[10 µM]
CCOC(=O)c1ccc(NC(=O)c2cn(-c3ccccc3)nc2-c2ccncc2)cc1	-4%	?	?	28µM*	-12%
CCN(CC)S(=O)(=O)c1ccc(C(=O)Nc2cccc(C)c2)cc1	-4%	-28%	17%	?	-25%
CC(C)(C)c1ccc(/C=C/C(=O)N2CCc3ccccc3C2)cc1	?	-17%	?	-6%	1µM*
Cc1ccccc1NC(=O)Cn1nc(-c2ccccc2)nc(Cc2ccccc2)c1=O	-8%	-17%	nt	-1%	nt
CCCC#CCN1CCN(C23CC4CC(CC(C4)C2)C3)CC1	nt	nt	-7%	nt	-6%
Cc1nc2c(=O)n(C)c(=O)n(C)c2nc1Cl	-11%	7%	?	-8%	7.1µM*
Fc1ccc(CNC(=S)NC2CCCCC2)cc1	3%	-4%	5µM*	-2%	11µM*
Cc1ccc(-c2nc(C3CCN(S(=O)(=O)c4ccc(C(F)(F)F)cc4)CC3)no2)cc1	-14%	-18%	22%	-6%	-11%

Compound activity deposited in PubChem BioAssay by National Center for Advancing Translational Sciences (NCATS).
